TDP1 cell CPT: DT40-hTDP1 cell growth loss with CPT. Potency, µM (doses to about 46.2 µM), for the others: at the top dose activity change, negative = growth inhibition, most hits filed as inhibitors. chicken DT40 Tdp1-/-;hTDP1 cells + 20 nM CPT, ATP luminescence, 48 h. 12% of 420,000 active; also: potency is read from the fitted curve at half-maximal effect; % is scaled to controls: 0 for no effect and ±100 for the full control effect; nearly all actives have a fitted effect of over 55% in size
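Chicken DT40 Tdp1-/- cells stably complemented with human TDP1 were seeded at 400 cells/well in medium containing 20 nM camptothecin, exposed to pin-transferred compounds, and grown at 37 °C for at least 48 hr. Viability was read as ATP luminescence.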
TDP1 inh: inhibitors of human tyrosyl-DNA phosphodiesterase TDP1. recombinant TDP1, AlphaScreen DNA substrate cleavage. Potency, µM (series often up to 130 µM), inactives show at the top dose activity change, negative = inhibition, hits mostly inhibitors. 0.28% of 350,000 active. AID 485290; also: potency is read from the fitted curve at half-maximal effect; % is scaled to controls: 0 for no effect and ±100 for the full control effect; nearly all actives have a fitted effect of over 40% in size
Target sequence (Q9NUW8 whole entry, looked up): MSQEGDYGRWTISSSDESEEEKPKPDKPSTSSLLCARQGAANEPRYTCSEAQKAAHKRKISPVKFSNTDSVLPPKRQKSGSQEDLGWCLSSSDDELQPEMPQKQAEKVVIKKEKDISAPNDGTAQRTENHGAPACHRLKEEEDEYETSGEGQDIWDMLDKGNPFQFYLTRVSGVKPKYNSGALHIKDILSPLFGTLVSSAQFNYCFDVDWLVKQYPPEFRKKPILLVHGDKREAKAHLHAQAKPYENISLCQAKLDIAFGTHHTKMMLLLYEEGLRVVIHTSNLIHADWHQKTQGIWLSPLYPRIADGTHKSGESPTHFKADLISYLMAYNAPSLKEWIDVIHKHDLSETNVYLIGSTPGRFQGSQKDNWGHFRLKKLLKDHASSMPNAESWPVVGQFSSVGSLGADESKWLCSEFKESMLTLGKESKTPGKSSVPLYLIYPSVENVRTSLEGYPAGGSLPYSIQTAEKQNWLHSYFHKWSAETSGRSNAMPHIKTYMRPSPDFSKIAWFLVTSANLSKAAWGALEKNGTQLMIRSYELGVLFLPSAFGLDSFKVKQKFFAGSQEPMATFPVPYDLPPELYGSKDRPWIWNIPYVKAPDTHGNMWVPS
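Recombinant human Tdp1 (E. coli-expressed, 1 nM final) preincubated with compounds 15 min at room temperature, then 5'-biotin/3'-phosphotyrosine-FITC DNA substrate (15 nM final) added for 5 min. AlphaScreen beads (10 ug/ml final) added 10 min; cleavage lowers signal.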
DT40 TDP1 no CPT: qHTS for Inhibitors of human tyrosyl-DNA phosphodiesterase 1 (TDP1): qHTS in cells in absence of CPT; 15% of 420,000 active; DT40 Tdp1-/- hTDP1 cells, no CPT, ATP luminescence, 48 h; Potency, µM (highest dose often 46.2 µM), without a hit: top-dose activity change, negative = growth inhibition, actives largely listed as inhibitors; also: potency is read from the fitted curve at half-maximal effect; % is scaled to controls: 0 for no effect and ±100 for the full control effect; nearly all actives have a fitted effect of over 55% in size
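Cells were dispensed at 400 per well, compounds added by pin tool, plates incubated ≥48 hr at 37 °C, then CellTiter-Glo added for 30 min at room temperature before luminescence reading. Line: DT40 Tdp1-/- complemented with hTDP1; camptothecin omitted.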
HepG2 viability: counter-screen for TGF-b inhibitors: cytotoxicity in HepG2 cells; 0.76% of 410,000 active; HepG2 CAGA-GFP viability, ATP luminescence, 18 h; AID 588856; Potency, µM (series often up to 46.1 µM), without a hit: at the top dose activity change, negative = cytotoxicity, usual class: cytotoxic; also: potency is read from the fitted curve at half-maximal effect
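CellTiter-Glo luminescence gave cytotoxicity after 18 hours at 37 degrees C. The cells were HepG2 CAGA-GFP in 1% FBS DMEM, stimulated with 500 pg/mL TGF-beta after compound addition. %Activity was normalised to no-cell wells (complete cell-killing) and DMSO (no toxicity), and curves were fitted and classified.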
IL-1B inflam inh: blocks inflammasome-driven IL-1 beta release; activity change, % at 57.5 µM; 4.7% of 360,000 active; THP-1 LPS/ATP IL-1B secretion, AlphaLISA, 16 h; hits give low values; AID 743279; in the data active = activity change below about -50%; inconclusive = mostly about -30% to -49%; also: % is scaled to controls: 0 for no effect and ±100 for the full control effect
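THP-1 cells pretreated 1 hr with compounds (up to 57.5 uM final), then stimulated with LPS (250 ng/mL final) plus ATP (1.25 mM final); secreted IL-1B measured by AlphaLISA after 16 hr, decreased signal indicating inhibition.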
TGFb inhibitor: TGF-b pathway inhibition; Potency, µM (series often up to 46.1 µM), for inactives: top-dose activity, negative = inhibition, actives largely listed as inhibitors; HepG2 CAGA-GFP TGF-b/SMAD3 reporter, GFP fluorescence, 18 h; TGF-beta stimulated, 500 pg/mL final; 1.2% of 410,000 active; also: potency is read from the fitted curve at half-maximal effect; % is scaled to controls: 0 for no effect and ±100 for the full control effect; nearly all actives have a fitted effect of over 65% in size
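GFP signal (ex488/em500-530) from TGF-beta-stimulated HEPG2 CAGA-GFP cells, 500 pg/mL final, 18 h at 37 degrees C in DMEM plus 1% FBS, normalized to unstimulated and DMSO-stimulated controls.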
Numbers without * were called inactive; [ ] = dose if it differs, or a comment. An excerpt weighted towards active compounds, which were near 19% of everything screened. Unless noted, calls follow the shape of the dose curve; as a rule, active = well fitted curve in the direction sought with a large enough effect; inconclusive = small, poorly fitted or top-dose-only effect, or another doubt; inactive = no such curve, though single readings can be large; an effect the other way counts as inactive or inconclusive.

For CCCSCCCNC(=O)C1CCN(c2nn3cc(-c4ccc(F)cc4)nc3s2)CC1 the results were TDP1 cell CPT 5.2µM*, TDP1 inh 2%, DT40 TDP1 no CPT inconclusive, HepG2 viability 0% and TGFb inhibitor 0%.
Cn1cncc1C#Cc1c(C=O)n(C)c2ccccc12 was read as TDP1 cell CPT inconclusive, TDP1 inh 56µM*, DT40 TDP1 no CPT -13%, HepG2 viability -28%, IL-1B inflam inh 30 and TGFb inhibitor inconclusive.
For C#CCCCO/N=C1/C[C@@H](O)[C@@H](O)[C@@H]2[C@H]3C(=O)N(c4ccc(F)cc4F)C(=O)[C@@H]3CC[C@@H]12 the results were TDP1 inh 10%[21 µM].
`CC(=O)Nc1ccc(C(=O)Nc2nc(-c3ccccn3)cs2)cc1` gave TDP1 cell CPT 16µM*, TDP1 inh 8%, DT40 TDP1 no CPT 15µM*, HepG2 viability -56%, IL-1B inflam inh -2 and TGFb inhibitor -1%.
Screening COc1ccc(NC(=O)c2c(C)oc3ccc(O)c(CN4CCCC4)c23)cc1Cl returned TDP1 cell CPT inconclusive, TDP1 inh 1%, DT40 TDP1 no CPT inconclusive, HepG2 viability -7% and TGFb inhibitor 0%.
Screening CCN(CC)N=Nc1ccc(C(=O)O)cc1 returned TDP1 cell CPT -19%, TDP1 inh 3%, DT40 TDP1 no CPT -7%, HepG2 viability 10%, IL-1B inflam inh 0 and TGFb inhibitor -2%.
For Cn1c(C(=O)N2CCN(c3ccc(Cl)cc3)CC2)cc2c(=O)[nH]c3ccccc3c21 the results were TDP1 cell CPT inconclusive, TDP1 inh 8%, DT40 TDP1 no CPT 21µM*, HepG2 viability -28%, IL-1B inflam inh inconclusive and TGFb inhibitor -11%.
Screening O=C(CCCCCn1c(SCC(=O)c2ccccc2)nc2ccccc2c1=O)NCc1ccco1 returned TDP1 cell CPT 8.2µM*, TDP1 inh 2%, DT40 TDP1 no CPT 21µM*, HepG2 viability -26%, IL-1B inflam inh -8 and TGFb inhibitor 1%.
Cc1ccc(NC(=O)CSCc2cc(=O)c3ccccc3[nH]2)c(C)c1 was read as TDP1 cell CPT inconclusive, TDP1 inh 5%, DT40 TDP1 no CPT inconclusive, HepG2 viability -18% and TGFb inhibitor inconclusive.
O=C(Nc1ccccc1)Nc1nc(Nc2cc(F)cc(F)c2)nc(NC2CCCC2)n1 was read as TDP1 inh 1%.
Screening Cc1cc(C)c(-c2csc(NC(=O)c3n[nH]c(=O)c4ccccc34)n2)c(C)c1 returned TDP1 cell CPT 9.2µM*, TDP1 inh 3%, DT40 TDP1 no CPT 4.1µM*, HepG2 viability -17%, IL-1B inflam inh 24 and TGFb inhibitor 0%.
Cc1cc(-c2ccc([N+](=O)[O-])cc2)nc2ccccc12 was read as TDP1 cell CPT 2%, TDP1 inh 7%, DT40 TDP1 no CPT -27%, HepG2 viability -35%, IL-1B inflam inh 16 and TGFb inhibitor 5%.
`CCOC(=O)c1c(-c2ccc3ccccc3c2)csc1NC(=O)CCCC(=O)O` gave TDP1 cell CPT -17%, TDP1 inh -4%, DT40 TDP1 no CPT inconclusive, HepG2 viability -12%, IL-1B inflam inh 16 and TGFb inhibitor inconclusive.
Screening [O-]/C(=C(\C(=S)Nc1cccc2ccccc12)[n+]1cccc(CO)c1)c1ccc(Cl)s1 returned TDP1 cell CPT -23%, TDP1 inh 7%, DT40 TDP1 no CPT -23%, HepG2 viability -111%, IL-1B inflam inh 0 and TGFb inhibitor inconclusive.
Screening COCCNC(=O)C(=O)Nc1cc2c3c(c1)CCC(=O)N3CCC2 returned TDP1 cell CPT 17%, TDP1 inh 5%, DT40 TDP1 no CPT 3%, HepG2 viability -8%, IL-1B inflam inh 12 and TGFb inhibitor -6%.
`CCSc1nnc(NC(=O)CSc2nccn2-c2cc(C)cc(C)c2)s1` gave TDP1 cell CPT -3%, TDP1 inh 9%, DT40 TDP1 no CPT -3%, HepG2 viability -7%, IL-1B inflam inh 4 and TGFb inhibitor 14%.

High-throughput results deposited in PubChem BioAssay by National Center for Advancing Translational Sciences (NCATS).
